Bioassay records from PubChem.
An excerpt weighted towards active compounds, which were near 7.9% of everything screened.
LASV entry inh: blocks Lassa virus binding to or entry into cells. Lassa virus pseudotype entry inhibition, cell reporter. AID 540256. actives 1.2% (n = 300,000). Potency, µM (highest dose often 37.9 µM), for inactives: at the highest dose activity change, negative = inhibition, usual class: inhibitors; calls by dose curve; tested in HEK293 cells; also: potency is read from the fitted curve at half-maximal effect; % is scaled to controls: 0 for no effect and ±100 for the full control effect; nearly all actives have a fitted effect of over 50% in size
HCV inhibitor: HCV inhibition; Huh7.5.1 HCVcc-Cre infection, luciferase reporter, 44 h; Potency, µM (titrated, usually from 41.8 µM), for the others: at the top dose activity change, negative = inhibition, hits mostly inhibitors; actives 3.4% (n = 340,000); also: potency is read from the fitted curve at half-maximal effect; % is scaled to controls: 0 for no effect and ±100 for the full control effect
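Cells (1,000/well) were plated 4 h before compound, then infected with HCVcc-Cre virus (~0.5 moi). After 44 h further culture, infection was read as luciferase luminescence following a 15 min substrate incubation at room temperature.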
FMDV inh: foot and mouth disease virus antiviral activity; FMDV antiviral cell-based qHTS; Potency, µM (titrated, usually from 57.9 µM), without a hit: at the top dose activity change, negative = inhibition, usual class: inhibitors; actives 1.2% (n = 410,000); AID 1159524; calls by dose curve; tested in HEK293T cells; also: read-out not given here; potency is read from the fitted curve at half-maximal effect; % is scaled to controls: 0 for no effect and ±100 for the full control effect; nearly all actives have a fitted effect of over 45% in size
Marburg entry inh: blocks Marburg virus binding to or entry into cells; Marburg virus pseudotyped entry inhibition, cell reporter; Potency, µM (doses to about 37.8 µM), for inactives: top-dose activity change, negative = inhibition, actives largely listed as inhibitors; actives 1.8% (n = 300,000); AID 540276; calls by dose curve; tested in HEK293 cells; also: potency is read from the fitted curve at half-maximal effect; % is scaled to controls: 0 for no effect and ±100 for the full control effect
HCMV antiviral: human cytomegalovirus inhibition | HFF cells, HCMV-luciferase reporter, 72 h; hits give low values | activity change, negative = inhibition, % at 57.5 µM | actives 4.5% (n = 410,000) | AID 1259415; in the data active = activity change below about -60%; inconclusive = no clear call, values can overlap the other calls; inactive = above about -39%; also: % is scaled to controls: 0 for no effect and ±100 for the full control effect
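HFF cells seeded 16 h at 37C, treated with compounds, infected with luciferase-reporter HCMV at MOI 1 PFU/cell; luciferase read at 72 h post infection, normalized to buffer-only and Salinomycin controls.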
HCV confirm: HCV inhibition, cherry-pick confirmation; shares compounds with HCV inhibitor; HCVcc-Cre infectious virus cell assay, luciferase, inhibition; Potency, µM (doses to about 41.8 µM), for inactives: at the top dose activity, negative = inhibition, hits mostly inhibitors; actives 78% (n = 640); AID 720575; also: potency is read from the fitted curve at half-maximal effect; nearly all actives have a fitted effect of over 80% in size
HCV host tox: counter-screen for HCV inhibitors: host cell cytotoxicity; shares compounds with HCV inhibitor; HCV host cell line cytotoxicity counterscreen; Potency, µM (highest dose often 41.8 µM), for inactives: at the top dose activity change, negative = cytotoxicity, most hits filed as inhibitors; actives 22% (n = 640); AID 720576;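 also: potency is read from the fitted curve at half-maximal effect; 44 h compound exposure; % is scaled to controls: 0 for no effect and ±100 for the full control effect; nearly all actives have a fitted effect of over 55% in size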
An asterisk follows results filed as active; u = inconclusive; x = not tested or not shown; [ ] = dose if it differs, or a comment. Unless noted, calls follow the shape of the dose curve; as a rule, active = well fitted curve in the direction sought with a large enough effect; inconclusive = small, poorly fitted or top-dose-only effect, or another doubt; inactive = no such curve, though single readings can be large; an effect the other way counts as inactive or inconclusive.

SMILES	LASV entry inh	HCV inhibitor	FMDV inh	Marburg entry inh	HCMV antiviral	HCV confirm	HCV host tox
Cc1ccc(S(=O)(=O)NCc2ccncc2)c(C)c1C	-14%[46.1 µM]	0.79µM*	-10%	u	-83*	0.79µM*	-95%
COc1ccc(-n2ncc3c(N4CCN(c5cccc(C)c5C)CC4)ncnc32)cc1	x	-1%	u	x	-22	x	x
CCc1ccc(C(CNC(=O)c2ccc3c(=O)n(-c4ccccc4F)c(=S)[nH]c3c2)N(C)C)cc1 (stereo unspecified)	x	5µM*	u	u	u	1.4µM*	31µM*
CCC(=O)c1cc2c(cc1NC(=O)c1ccccc1)OCCO2	-11%	4µM*	x	3%	5	4µM*	28%
CCN(Cc1ccccc1)c1ccc(/C=N/NC(=O)c2cccc(S(=O)(=O)N3CCOCC3)c2)cc1	u	u	u	u	u	5.6µM*	-34%
Cc1ccc(S(=O)(=O)N2CCC(=O)N(CCOCc3ccc(C(F)(F)F)cc3)CC2)cc1	u	u	u	16µM*	u	2.2µM*	u
Cc1cnc[nH]1	x	-61%	-16%	x	-22	9%	-7%
Cc1cc(-c2nnc(SCC(=O)c3ccc(F)cc3)o2)no1	3%	-7%	-1%	-24%	u	x	x
CCOc1ccc(NC(=O)CN(C)C(=O)c2cc(S(=O)(=O)N3CCCCC3)ccc2Cl)cc1OCC	u	2%	-25%	30%	-15	x	x
C/C(CCc1oc2ccccc2c1-c1ccc(C)o1)=N/O	-14%	7.9µM*	-18%	u	-21	25µM*	16%
CCOC(=O)N1CCN(C(=O)c2ccc3c(=O)n(-c4ccccc4F)c(=S)[nH]c3c2)CC1	2%[46.1 µM]	4%	-3%	13%[46.1 µM]	-39	x	x
CCOC(=O)c1ccc(NC(=S)N(CCCN2CCCC2)Cc2cccs2)cc1	x	u	41%	u	-26	u	22%
O=C(Nc1cccc(C(F)(F)F)c1)C1CCN(S(=O)(=O)c2ccc(N3CCCC3=O)cc2)CC1	x	6.3µM*	u	x	-66*	8.9µM*	14µM*
Cc1cc(NC(=O)CCC(=O)N(c2cccc(F)c2)C(C(=O)NC2CCCC2)c2ccccc2)no1 (stereo unspecified)	-5%	5%	10%	1%[46.1 µM]	-19	x	x
c1cncc(-c2nc(NCc3cccs3)c3ccccc3n2)c1	-7%	-30%	u	-27%[46.1 µM]	u	x	x
CCC(=O)N(Cc1ccco1)c1nc(-c2ccccc2)cs1	-14%	u	6%	-11%	-5	u	29%
O=C(NC1CCCCC1)c1ccccc1NC(=S)NC(=O)C1CC1	-1%	-8%	-6%	u	-5	x	x
CN(C)C(=O)Oc1ccc(-c2cn3cc(C(F)(F)F)ccc3n2)cc1	13%	3%	12%	-18%	-28	x	x
Cc1ccc(S(=O)(=O)N2CCCc3cc(NC(=O)c4cccc(Cl)c4)ccc32)cc1	-7%[46.1 µM]	x	3%	x	-4	x	x
O=C1NC(Cc2ccc(O)cc2)c2nc3cc(F)c(F)cc3c(=O)n2-c2cc3ccccc3cc21 (stereo unspecified)	x	x	u	x	-19	x	x
COC(=O)c1cn(-c2ccccc2)nc1-c1ccc(OC)c(OC)c1	x	7.9µM*	0%	x	-7	14µM*	50%
Cc1ccc(C(C)NC(=O)c2ccco2)cc1 (stereo unspecified)	-8%	6.3µM*	10%	7%	13	-24%	-10%
CCOC(=O)CCN1C(=O)[C@@H]2[C@H]3[C@H](O)[C@H](O)CC(=NNC(=O)OCc4ccccc4)[C@@H]3CC[C@H]2C1=O	-34%[14.3 µM]	x	x	29%[14.2 µM]	x	x	x
COc1nc(Nc2nc3ccccc3c(=O)[nH]2)nc2ccc(C)cc12	x	3.2µM*	45%	x	-100*	7µM*	u
Cc1nn(CC(=O)NCCCN2CCC(N3CCCCC3)CC2)c(=O)c2cc(-c3ccccc3)nn12	x	4µM*	9%	x	u	25µM*	20%
SMILES	LASV entry inh	HCV inhibitor	FMDV inh	Marburg entry inh	HCMV antiviral	HCV confirm	HCV host tox
O=C(NCCc1ccccc1Cl)C1CCC(=O)N(C2CCCCCC2)C1 (stereo unspecified)	x	11%	-12%	x	-16	x	x
COc1ccc(OC)c(NC(=O)c2nnn(Cc3ccccc3C)c2N)c1	-7%	7.1µM*	19%	u	0	22µM*	43%
O=C(CSc1nc(C(F)(F)F)cc(=O)[nH]1)N1CCCC1	u	-20%	-1%	8%	-16	x	x
COc1ccc(NC(=O)c2nnn(Cc3ccccc3C)c2N)c(OC)c1	-3%[46.1 µM]	x	-4%	0%[46.1 µM]	-11	x	x
CCOc1cccc(-c2c(C(=O)N/N=C/c3ccsc3)nnn2-c2nonc2N)c1	25%[46.1 µM]	11%	-1%	26%[46.1 µM]	-14	x	x
COc1ccc2c(Sc3ccccc3)c(C(=O)NCc3ccc(OC(C)C)cc3)[nH]c2c1	0%[46.1 µM]	x	0%	u	21	x	x
COc1ccc(NC(=O)c2cccc(S(=O)(=O)N3CCN(c4ccccc4)CC3)c2)c(OC)c1	-24%	u	-10%	u	-28	22µM*	9%
COc1ccc(-n2cc(-c3ccc(C)cc3)[n+]3c2SCC3)cc1	u	u	11µM*	1.3µM*	-102*	13µM*	13µM*
COc1ccc2c(c1)[C@@H](NS(C)(=O)=O)[C@H](C)[C@@H](C(C)C)N2	x	x	x	x	9	x	x
COc1ccc(CCNC(=O)C2(c3cccs3)CCOCC2)cc1OC	27%[46.1 µM]	x	0%	x	-4	x	x
CCCCCCCCCCn1c2c(c(=N)c3c1CCC3)CCC2	u	3.5µM*	18µM*	u	-98*	1.8µM*	2.2µM*
COC(=O)c1c(NC(=O)c2ccn(C)n2)sc2c1CCC2	x	2.8µM*	33%	x	11	0.89µM*	16%
CCCCC(=O)N(C)c1c(CC)nc2c(OCC(=O)c3ccc(Cl)cc3Cl)cccn12	x	x	-15%	x	36	x	x
C=C[C@H](O)Cc1c(C)n[nH]c1C	x	x	x	1%	x	x	x
O=C(/C=C/c1ccccc1)Nc1cccc(C(=O)NCCCCc2ccccc2)c1	x	2.5µM*	-14%	x	27	11µM*	8%
CC#CCOC(=O)c1c(C)nc2sc3c(c2c1N)CCC(O)C3 (stereo unspecified)	u	7.1µM*	u	-38%	u	22µM*	u
COc1cccc(-n2nnnc2SCC(=O)Nc2ccccc2OC)c1	x	u	-11%	x	19	x	x
COc1ccc(CN2CCC(C(=O)c3cccc(Cl)c3)CC2)cc1	x	-9%	-14%	x	-8	x	x
Cc1cc(NCc2ccccn2)n2nc(C)c(-c3ccc(Cl)cc3)c2n1	u	4.5µM*	-27%	10µM*	-99*	11µM*	-28%
